Source: PubChem BioAssay (EPA / NIEHS)
Active and inactive are the calls of the source. The calls were made as follows: active = hit-call score of the fitted dose curve at least 0.9, where 1 is the maximum; inactive = score below 0.9.

read-out: Monocyte Chemoattractant Protein-1 (MCP1), CCL2 (gene 6347); assay: BSK_CASM3C_MCP1: BioMAP Diversity Plus: CASM3C Assay for Monocyte Chemoattractant Protein-1 (MCP1) Biomarker Activity (AID 2283046); details: primary human coronary artery smooth muscle cells; actives raise or lower the signal;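 also: MCP-1 level quantified by ELISA 24 h after dosing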

SMILES	outcome	AC50
O=C(N[C@@H](c1ccccc1)[C@@H]1CCCCN1)c1cccc(C(F)(F)F)c1Cl	inactive	–
COc1ccc(OC(F)(F)F)cc1CN[C@H]1CCCN[C@H]1c1ccccc1	inactive	–
CCCCCCCCCCCCCCCCO	inactive	–
CC1=C(C)S(=O)(=O)CCS1(=O)=O	inactive	–
O=C(O)c1cccnc1	inactive	–
CC(=O)OCC(COC(C)=O)OC(C)=O	inactive	–
CC(=O)O	inactive	–
Oc1ccc(O)cc1	inactive	–
O=C1CCCCC1	inactive	–
C/C=C/C=C/C(=O)O	inactive	–
CCCCC(CC)COP(=O)(OCC(CC)CCCC)OCC(CC)CCCC (configuration not stated)	inactive	–
CC(=O)S[C@H](C(=O)N[C@H]1Cc2ccccc2[C@H]2CCC[C@@H](C(=O)O)N2C1=O)C(C)C	inactive	–
CN(C)C(=O)NC1(c2ccccc2)CCN(CCC[C@]2(c3ccc(Cl)c(Cl)c3)CCCN(C(=O)c3ccccc3)C2)CC1	–	0.037 µM (active)
CCCCCCCCCC[N+](C)(C)[O-]	inactive	–
CC(C)c1cccc(C(C)C)c1NC(=O)NS(=O)(=O)c1cc(C(C)(C)O)co1	inactive	–
OCC(O)CO	inactive	–
Nc1nc(Cl)nc2c1ncn2[C@H]1C[C@H](O)[C@@H](CO)O1	inactive	–
CCCCCCCC(=O)OC	inactive	–
N[C@@H](Cc1c[nH]c2ccccc12)C(=O)O	inactive	–
CCCC(=O)O	inactive	–
Cc1cn([C@H]2C=C[C@@H](CO)O2)c(=O)[nH]c1=O	inactive	–
O=NO	inactive	–
Oc1ccccc1O	inactive	–
Cc1cc(SC2=C(O)C[C@@](CCc3ccc(N)cc3)(C(C)C)OC2=O)c(C(C)(C)C)cc1CO	inactive	–
CCN(CC)CCOc1ccc(C(=C(Cl)c2ccccc2)c2ccccc2)cc1	–	33 µM (active)
CC(C)COC(=O)CCCCC(=O)OCC(C)C	inactive	–
O=C(O)CN(CC(=O)O)CC(=O)O	inactive	–
CS(=O)(=O)c1ccc([C@@H](C[C@H]2CCC(=O)C2)C(=O)Nc2cnccn2)cc1Cl	inactive	–
CCCCCCC(C=O)=Cc1ccccc1	inactive	–

read-out: not listed separately; assay: BSK_CASM3C_Proliferation: Cell Proliferation Assessment in the BioMAP Diversity Plus: CASM3C Assay (AID 2283047); details: primary human coronary artery smooth muscle cells;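 also: sulforhodamine B total protein stain as relative cell number at 560 nm; sub-confluent cells exposed 48 h before staining; fitted both ways against DMSO so gain or loss of cell number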

SMILES	AC50	outcome
O=C(N[C@@H](c1ccccc1)[C@@H]1CCCCN1)c1cccc(C(F)(F)F)c1Cl	30.3 µM (active)	–
COc1ccc(OC(F)(F)F)cc1CN[C@H]1CCCN[C@H]1c1ccccc1	29.6 µM (active)	–
CCCCCCCCCCCCCCCCO	–	inactive
CC1=C(C)S(=O)(=O)CCS1(=O)=O	–	inactive
O=C(O)c1cccnc1	–	inactive
CC(=O)OCC(COC(C)=O)OC(C)=O	–	inactive
CC(=O)O	–	inactive
Oc1ccc(O)cc1	25.7 µM (active)	–
O=C1CCCCC1	–	inactive
C/C=C/C=C/C(=O)O	–	inactive
CCCCC(CC)COP(=O)(OCC(CC)CCCC)OCC(CC)CCCC (configuration not stated)	–	inactive
CC(=O)S[C@H](C(=O)N[C@H]1Cc2ccccc2[C@H]2CCC[C@@H](C(=O)O)N2C1=O)C(C)C	–	inactive
CN(C)C(=O)NC1(c2ccccc2)CCN(CCC[C@]2(c3ccc(Cl)c(Cl)c3)CCCN(C(=O)c3ccccc3)C2)CC1	–	inactive
CCCCCCCCCC[N+](C)(C)[O-]	–	inactive
CC(C)c1cccc(C(C)C)c1NC(=O)NS(=O)(=O)c1cc(C(C)(C)O)co1	–	inactive
OCC(O)CO	–	inactive
Nc1nc(Cl)nc2c1ncn2[C@H]1C[C@H](O)[C@@H](CO)O1	0.54 µM (active)	–
CCCCCCCC(=O)OC	–	inactive
N[C@@H](Cc1c[nH]c2ccccc12)C(=O)O	–	inactive
CCCC(=O)O	–	inactive
Cc1cn([C@H]2C=C[C@@H](CO)O2)c(=O)[nH]c1=O	–	inactive
O=NO	–	inactive
Oc1ccccc1O	7.66 µM (active)	–
Cc1cc(SC2=C(O)C[C@@](CCc3ccc(N)cc3)(C(C)C)OC2=O)c(C(C)(C)C)cc1CO	–	inactive
CCN(CC)CCOc1ccc(C(=C(Cl)c2ccccc2)c2ccccc2)cc1	15 µM (active)	–
CC(C)COC(=O)CCCCC(=O)OCC(C)C	–	inactive
O=C(O)CN(CC(=O)O)CC(=O)O	–	inactive
CS(=O)(=O)c1ccc([C@@H](C[C@H]2CCC(=O)C2)C(=O)Nc2cnccn2)cc1Cl	–	inactive
CCCCCCC(C=O)=Cc1ccccc1	30.9 µM (active)	–

read-out: Monokine induced gamma interferon (MIG), CXCL9 (gene 4283); assay: BSK_CASM3C_MIG: BioMAP Diversity Plus: CASM3C Assay for Monokine induced gamma interferon (MIG) Biomarker Activity (AID 2283048); details: primary human coronary artery smooth muscle cells; actives raise or lower the signal;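 also: MIG protein level measured by ELISA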

SMILES	outcome	AC50
O=C(N[C@@H](c1ccccc1)[C@@H]1CCCCN1)c1cccc(C(F)(F)F)c1Cl	inactive	–
COc1ccc(OC(F)(F)F)cc1CN[C@H]1CCCN[C@H]1c1ccccc1	inactive	–
CCCCCCCCCCCCCCCCO	inactive	–
CC1=C(C)S(=O)(=O)CCS1(=O)=O	inactive	–
O=C(O)c1cccnc1	inactive	–
CC(=O)OCC(COC(C)=O)OC(C)=O	inactive	–
CC(=O)O	inactive	–
Oc1ccc(O)cc1	inactive	–
O=C1CCCCC1	inactive	–
C/C=C/C=C/C(=O)O	inactive	–
CCCCC(CC)COP(=O)(OCC(CC)CCCC)OCC(CC)CCCC (configuration not stated)	inactive	–
CC(=O)S[C@H](C(=O)N[C@H]1Cc2ccccc2[C@H]2CCC[C@@H](C(=O)O)N2C1=O)C(C)C	inactive	–
CN(C)C(=O)NC1(c2ccccc2)CCN(CCC[C@]2(c3ccc(Cl)c(Cl)c3)CCCN(C(=O)c3ccccc3)C2)CC1	inactive	–
CCCCCCCCCC[N+](C)(C)[O-]	inactive	–
CC(C)c1cccc(C(C)C)c1NC(=O)NS(=O)(=O)c1cc(C(C)(C)O)co1	inactive	–
OCC(O)CO	inactive	–
Nc1nc(Cl)nc2c1ncn2[C@H]1C[C@H](O)[C@@H](CO)O1	inactive	–
CCCCCCCC(=O)OC	inactive	–
N[C@@H](Cc1c[nH]c2ccccc12)C(=O)O	inactive	–
CCCC(=O)O	inactive	–
Cc1cn([C@H]2C=C[C@@H](CO)O2)c(=O)[nH]c1=O	inactive	–
O=NO	inactive	–
Oc1ccccc1O	inactive	–
Cc1cc(SC2=C(O)C[C@@](CCc3ccc(N)cc3)(C(C)C)OC2=O)c(C(C)(C)C)cc1CO	inactive	–
CCN(CC)CCOc1ccc(C(=C(Cl)c2ccccc2)c2ccccc2)cc1	–	31.5 µM (active)
CC(C)COC(=O)CCCCC(=O)OCC(C)C	inactive	–
O=C(O)CN(CC(=O)O)CC(=O)O	inactive	–
CS(=O)(=O)c1ccc([C@@H](C[C@H]2CCC(=O)C2)C(=O)Nc2cnccn2)cc1Cl	inactive	–
CCCCCCC(C=O)=Cc1ccccc1	inactive	–
